MsrA inhibitor = bovine MsrA enzyme inhibitors, primary screen, biochemical, absorbance, HTS. Methionine sulfoxide reductase A (Bos taurus). purified bovine MsrA, absorbance read-out. inhibition, % at 15.5 µM. actives 0.75% (n = 360,000). AID 651718, 2012; in the data active = inhibition above about 4.5%;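 also: 0% = vehicle wells with enzyme and 100% = reference inhibitor wells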
bovine MsrA act = bovine MsrA enzyme activators, primary screen, biochemical, absorbance, HTS; activation, % at 10.6 µM; actives 0.3% (n = 360,000); AID 602163, 2012; purified bovine MsrA, absorbance read-out; Methionine sulfoxide reductase A (Bos taurus); in the data active = activation above about 7.5%;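 also: 0% = vehicle and 100% = reference activator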
DAGLB inh = DAGLB lipase inhibitors, primary screen, biochemical, fluorescence, HTS | HEK293T DAGLB membrane lysate, EnzChek fluorogenic substrate | inhibition, % at 5.17 µM | actives 0.059% (n = 340,000) | AID 504411, 2011; in the data active = inhibition above about 34%;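 also: 0% = enzyme with vehicle and 100% = wells lacking enzyme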
rCAG RNA binder = binders of r(CAG) RNA repeats, primary screen, biochemical, fluorescence. r(CAG) RNA repeat, TO-PRO-1 dye displacement fluorescence. inhibition, % at 3 µM. actives 1.3% (n = 370,000);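 active = inhibition above the plate cutoff, the mean of all test compounds on that plate plus 3 SD, cut at about 35% in these data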;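 also: 0% = DMSO alone and 100% = 100 µM mitoxantrone as full dye displacement; higher means more dye released from RNA so lower well fluorescence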
NadD inh = inhibitors of S. aureus NadD, primary screen, biochemical, colorimetric, uHTS | actives 0.78% (n = 360,000) | purified NadD enzyme, colorimetric absorbance read-out | inhibition, % at 20 µM; in the data active = inhibition above about 26%
DSG3 Ab inh = inhibitors of pemphigus antibody binding to DSG3, primary screen, biochemical, bead-based, flow cytometry, scFv-GFP; binding (percent of control), % at 10 µM; Desmoglein-3 (Homo sapiens), P32926; actives 0.48% (n = 310,000); DSG3-coupled beads, scFv-anti-DSG3-GFP binding; active compounds read low; AID 588358, 2011;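 active = binding more than 3 SD below its plate's average and above zero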;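 also: hits lower antibody fragment binding to DSG3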
rCAG bind conf = small molecules binding CAG repeat RNA – biochemical, fluorescence, confirmation | r(CAG) RNA repeat, TO-PRO-1 dye displacement fluorescence | inhibition, % at 3 µM | actives 70% (n = 4,300) | shares compounds with rCAG RNA binder;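 active = inhibition above a per-plate cutoff, the mean inhibition of sample wells plus 3 SD, cut at about 35% in these data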;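 also: loss of TO-PRO-1 fluorescence as compound displaces dye from 1x1 AA loop RNA; 0% = DMSO only wells and 100% = 100 µM mitoxantrone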
DNA CAG counter = displacement of TO-PRO-1 from CAG DNA duplex, counter-screen for rCAG RNA repeat binder project, biochemical, fluorescence, TO-PRO-1 dye, d(CAG) DNA oligo. actives 94% (n = 4,300). shares compounds with rCAG RNA binder. d(CAG) DNA oligo TO-PRO-1 dye displacement. inhibition, % at 3 µM;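 active = inhibition above its plate's cutoff, the mean test-well inhibition plus 3 SD, cut at about 4.8% in these data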;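 also: 0% = DNA dye mix with DMSO and 100% = 100 µM mitoxantrone; hits displace the dye from DNA and so lower well fluorescence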
Starred values were filed as active, the others as inactive; / = no result given. Only some compounds are listed: those with a hit (about 3.2% of all), similar ones and a draw of the others.

SMILES	MsrA inhibitor	bovine MsrA act	DAGLB inh	rCAG RNA binder	NadD inh	DSG3 Ab inh	rCAG bind conf	DNA CAG counter
COc1ccc(S[C@]2(C(=O)N3CCN(C(C)=O)CC3)CC(=O)N(C(=O)c3ccccc3)[C@@H]2c2ccc(OC)cc2)cc1	/	/	/	11	/	/	/	/
c1ccc2c(c1)ccc1ncccc12	0	-12	-3	3	0	87	/	/
CC1(C(=O)NS(=O)(=O)c2ccccc2Cl)CCN1C(=O)CC(c1ccccc1)c1ccccc1 (stereo unspecified)	0	-3	/	50*	-2	/	45*	9.2*
CC(C)[C@H](N)C(=O)N1CCC[C@@H]1C(=O)N1CCC2CCN(S(=O)(=O)c3ccccc3)CC21 (stereo partly specified)	/	/	/	2	/	/	/	/
CCN(c1cc(C)cc(C)c1)S(=O)(=O)c1nnc(NC(=O)c2ccco2)s1	4	3	11	39*	8	/	38*	10*
O=C1C(=Cc2cn(-c3ccccc3)nc2-c2ccc(OCc3ccc(Cl)cc3)cc2)SC(=S)N1CCS(=O)(=O)O	1	-12	/	68*	60*	/	58*	43*
COC(=O)[C@@H]1N=C(c2ccc(OC)cc2)O[C@]12C(=O)N(Cc1cn(-c3ccccc3)nn1)c1cccc(Cl)c12	/	/	/	11	/	/	/	/
Cn1c(C(=O)Nc2ccc3c(c2)OCCO3)cc2sccc21	1	-8	-3	2	-7	100	/	/
NNC(=O)CSc1c(-c2ccccc2)c2cc(Cl)ccc2[nH]c1=O	2	-10	2	16	9	101	/	/
O=C(O)c1cc(N2N=C(C(F)(F)F)/C(=C/C=C/c3ccco3)C2=O)ccc1Cl	1	-7	18	89*	42*	71	93*	76*
CCOC(=O)c1sc(NC(=O)Nc2ccc(Cl)cc2)nc1C	0	-1	-6	36*	11	/	36*	25*
CCOc1ccc(NC(=NCc2ccc3c(c2)OCO3)SC2CC(=O)N(c3ccc(C(=O)O)cc3)C2=O)cc1 (stereo unspecified)	0	-5	5	78*	20	97	85*	54*
COc1ccc(C=NNc2ccc([N+](=O)[O-])cc2S(=O)(=O)Nc2ccccc2C(=O)O)cc1OC	1	-2	15	90*	16	116	94*	75*
O=C(NC1CCCC1)C1C(c2ccc(C(F)(F)F)cc2)=Nc2ccccc2N1C(=O)c1ccccc1 (stereo unspecified)	1	/	/	1	/	/	/	/
CCOc1ccc(/C=C2\SC(=S)N(NS(=O)(=O)c3ccccc3)C2=O)cc1OC	2	-6	11	79*	6	99	71*	35*
CCCCOc1ccc(Nc2cc(Cl)ccc2C(=O)O)cn1	1	0	14	70*	2	99	64*	16*
COc1ccc(CN(Cc2ccc(C(=O)O)cc2)C(=S)Nc2ccccc2C)cc1OC	-1	-1	1	2	7	97	/	/
COc1ccc2[nH]c(C(=O)O)c(CCN3C(=O)c4ccc(C(=O)O)cc4C3=O)c2c1	0	2	0	1	-7	107	/	/
Cc1cccc(CN2CCN(C3CN(C4CCCCC4)S(=O)(=O)C3)CC2)c1 (stereo unspecified)	0	-13	/	0	-5	/	/	/
COc1cccc(C(=O)/C=C/Nc2ccc(S(=O)(=O)Nc3onc(C)c3C)cc2)c1	1	-3	2	13	-2	102	/	/
CC1(C(=O)NS(=O)(=O)c2cccc(OC(F)F)c2)CCN1C(=O)CC(c1ccccc1)c1ccccc1 (stereo unspecified)	-1	-3	/	52*	3	/	46*	14*
CCOc1ccc2nc(S(=O)(=O)NC(=O)C3(C)CCN3C(=O)CCc3cccs3)sc2c1 (stereo unspecified)	-1	0	/	38*	-2	/	37*	9.9*

Bioassay records from PubChem BioAssay.
